An excerpt weighted towards active compounds, which were near 19% of everything screened.
TDP1 cell CPT: DT40-hTDP1 cell growth loss with CPT | Potency, µM (top dose mostly 46.2 µM), inactives show at the highest dose activity change, negative = growth inhibition, usual class: inhibitors | AID 686979 | hit rate 12% among 420,000 | chicken DT40 Tdp1-/-;hTDP1 cells + 20 nM CPT, ATP luminescence, 48 h; note: potency is the fitted concentration of half-maximal effect; nearly all actives have a fitted effect of over 55% in size
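Cell growth measured by CellTiter-Glo luminescence after a minimum 48 h, 37 C compound exposure with 20 nM CPT in Tdp1-knockout DT40 cells stably expressing hTDP1, seeded 400/well; qHTS titration format.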
HT1080-NT tox: kills 2HG-producing HT-1080-NT fibrosarcoma cells; HT-1080-NT fibrosarcoma viability, CellTiter-Glo ATP luminescence, 48 h; Potency, µM (top dose mostly 46.1 µM), for the others: at the highest dose activity, negative = less viability, actives largely listed as cytotoxic; hit rate 1.6% among 360,000;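 note: NT is the 2HG producing partner of a matched IDH1 knockdown line; potency is the fitted concentration of half-maximal effect; 0% = DMSO-treated cells and -100% = media-only wells without cells; nearly all actives have a fitted effect of over 55% in size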
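HT-1080-NT; 750 cells/well; 5% FBS RPMI; 48 h compound, 37 degrees C; CellTiter-Glo luminescence; curve fitting and curve-class assignment.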
HT1080 IDH1KD tx: HT-1080 IDH1 knockdown cell toxicity (counter line). hit rate 2% among 360,000. Potency, µM (top dose mostly 46.1 µM), without a hit: at the top dose activity, negative = toxicity, usual class: cytotoxic. HT-1080 IDH1 knockdown viability, ATP luminescence, 48 h. AID 686971;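 note: potency is the fitted concentration of half-maximal effect; 0% = DMSO wells and -100% = cell-free medium wells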
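Assay cells: HT-1080 with IDH1 knockdown, 750 per well, RPMI/5% FBS. Exposure: 48 h at 37 °C following 2 h pre-incubation. Read: CellTiter-Glo luminescence; fitted concentration-response, curve class assigned.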
TDP1 cell noCPT: qHTS for Inhibitors of human tyrosyl-DNA phosphodiesterase 1 (TDP1): qHTS in cells in absence of CPT; DT40 Tdp1-/- hTDP1 cells, no CPT, ATP luminescence, 48 h; Potency, µM (highest dose often 46.2 µM), for the others: at the top dose activity change, negative = growth inhibition, most hits filed as inhibitors; hit rate 15% among 420,000; AID 686978, 2013; note: potency is the fitted concentration of half-maximal effect; nearly all actives have a fitted effect of over 55% in size
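Compound effects on proliferation are scored in DT40 Tdp1-/-;hTDP1 cells in the absence of CPT. ATP levels (CellTiter-Glo luminescence) are recorded after a ≥48 hr, 37 °C incubation.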
uPA surface inh: blocks generation of uPA at the cell surface; AID 540303; cell surface uPA generation assay, qHTS; hit rate 0.31% among 330,000; Potency, µM (highest dose often 38.3 µM), inactives show at the highest dose activity change, negative = inhibition, actives largely listed as inhibitors; active = well fitted inhibition curve with a large enough effect; inconclusive = small, poorly fitted or top-dose-only effect; inactive = no such curve, though single readings can be large or run the other way; tested in mouse RAW 264.7 cells; note: potency is the fitted concentration of half-maximal effect; nearly all actives have a fitted effect of over 55% in size
IL-1B inflam inh: blocks inflammasome-driven IL-1 beta release; THP-1 LPS/ATP IL-1B secretion, AlphaLISA, 16 h; active compounds read low; activity change, % at 57.5 µM; hit rate 4.7% among 360,000; in the data active = activity change below about -50%; inconclusive = mostly about -30% to -49%
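THP-1 cells pretreated 1 hr with compounds (up to 57.5 uM final), then stimulated with LPS (250 ng/mL final) plus ATP (1.25 mM final); secreted IL-1B measured by AlphaLISA after 16 hr, decreased signal indicating inhibition.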
* hit, by the source's call; ? = inconclusive; . = no result given; [ ] = remark or other dose. Unless noted, calls come from the whole dose curve; as a rule, active = well fitted curve in the direction sought with a large enough effect; inconclusive = small, poorly fitted or top-dose-only effect, or another doubt; inactive = no such curve, though single readings can be large; an effect the other way counts as inactive or inconclusive. Unless noted, % is set by controls: 0 for no effect and ±100 for the full control effect.

SMILES | TDP1 cell CPT | HT1080-NT tox | HT1080 IDH1KD tx | TDP1 cell noCPT | uPA surface inh | IL-1B inflam inh
Cn1c(C(c2cc3ccccc3n2C)c2cc3ccccc3n2C)cc2ccccc21 | 5.6µM* | . | . | 3.5µM* | . | .
Cc1cccc(CNc2ncnc3ccc(-c4ccc5c(c4)OCO5)cc23)c1 | ? | . | . | 18µM* | -5% | .
CCN(CC)S(=O)(=O)c1cccc(C(=O)N[C@H](C(=O)Nc2nc3ccccc3s2)C(C)C)c1 | ? | -26% | -24% | 15µM* | -16% | -22
O=C(c1ccncc1)N1CCN(c2cc(-c3ccccc3)nc3cc(-c4cccc(Cl)c4)nn23)CC1 | 12µM* | 7% | 3% | 7.3µM* | . | 6
COc1cccc(CN2CC(C(=O)N3CCCO3)CCC2=O)c1 (stereo not drawn) | -13% | 1% | 12% | 8% | 2% | 17
COc1ccc(C(Nc2ccccn2)c2c(NC(=O)c3ccco3)sc(C)c2C)cc1 (stereo not drawn) | ? | -18% | -4% | ? | 8% | ?
C[C@@H](C(=O)CC(=O)OC(C)(C)C)[C@@H](O)c1ccccc1 | 0% | 0% | 6% | 7% | -30% | 12
Cc1ccc(C(=O)N/C(=C\c2cccs2)C(=O)N2CCOCC2)cc1C | -21% | -1% | 8% | -7% | 7% | 4
Cc1c(C(=O)N2CCN(C(C)C)CC2)sc2ncnc(NCc3ccco3)c12 | 18%[9.04 µM] | . | . | 3% | . | .
O=C(Oc1ccc(Cl)c2cccnc12)c1cccnc1 | ? | ? | ? | ? | -3% | ?
CCOc1ccc(Cl)cc1-c1cc(C(=O)NCC2CCCCC2)[nH]n1 | 4.1µM* | 0% | -18% | 6.5µM* | . | ?
CCOc1ccc2nc(N3C(=O)/C(=C/c4ccc(Cl)cc4)NC3=S)sc2c1 | ? | 11% | -2% | 10µM* | -15% | 2
O=C(Nc1cc(S(=O)(=O)N2CCOCC2)ccc1N1CCCC1)c1ccccc1C(F)(F)F | 6% | 4% | 1% | 13% | 8% | 16
Cc1ccc(S(=O)(=O)N(CC(=O)Nc2cccnc2)c2cccc([N+](=O)[O-])c2)cc1 | ? | ? | ? | 12µM* | 11µM* | -8
COc1cc([N+](=O)[O-])c(C)cc1NC(=O)c1ccc(OC)c(OC)c1 | -18% | 5% | 17% | ? | . | -17
COc1cc2c(cc1OC)CN(CCC(=O)c1ccc(Br)cc1)CC2 | 3.7µM* | 26µM* | 23µM* | 1.6µM* | 1% | 0
O=S1(=O)C[C@@H](N2CCCC2)[C@H](COCc2ccccc2)N1 | -27% | 21% | 12% | 13% | . | 4
COc1ccc(-c2oc(=O)c3cc(OC)c(OC)cc3c2-c2cc(F)cc(OC)c2)cc1 | ? | -6% | 5% | 18µM* | -9% | 1
FC(F)(F)C(Oc1nc(Nc2ccc(Cl)cc2)nc(N2CCOCC2)n1)C(F)(F)F | ? | ? | -5% | 21µM* | 3% | -76*
Cc1nn(-c2cc(C)c3ccccc3n2)c2c1CCC2 | ? | 23% | 15% | 23µM* | 0% | -4
CC(C)Oc1cccc(NC(=O)C2(C)CCN2C(C)C)c1 (stereo not drawn) | ? | 25% | 20% | ? | . | 11
COc1ccc(CCN(C)C(=O)c2cc(=O)c3ccccc3o2)cc1OC | -7% | 15% | 29% | -21% | -10% | -54*
Cc1cc(C)cc(N2C(=O)CSC23C(=O)N(CC(=O)NC2CCCCC2)c2ccccc23)c1 (stereo not drawn) | 21µM* | . | . | ? | . | .
COc1ccc(C2(OC)Oc3cc(OC)ccc3C(=O)C2(O)OC)cc1 (stereo not drawn) | 23µM* | -6% | ? | ? | -4% | -74*
Cc1ccc(C)c(CN2C(=O)c3ccccc3S(=O)(=O)c3ccc(C(=O)N4CCN(c5ccccc5F)CC4)cc32)c1 | -3% | . | . | -17% | . | .
COc1cccc(C(=O)CSc2nnc(-c3cc(OC)c(OC)c(OC)c3)o2)c1 | ? | -3% | 2% | 21µM* | 4% | -3
O=C(CN1CCN(Cc2ccccc2)CC1)N/N=C/C=C/c1ccccc1[N+](=O)[O-] | -19% | 9% | 20% | ? | 4% | -2
Cc1ccc(N=C2NC(=O)/C(=C/c3cccn3C)S2)cc1 | 6.5µM* | -29% | 10µM* | 4.6µM* | 2.8µM* | 41
CSCC(C)N1CCC(CO)(CCCc2ccccc2)CC1 (stereo not drawn) | 2% | -16% | -2% | -24% | 1% | 9
COc1ccc(CN(C(=O)Nc2cccc(OC)c2)C2CCN(C(C)=O)CC2)cc1 | -13% | . | . | -16% | . | .
